Data reported in PubChem BioAssay (Tox21).
Results filed as inconclusive are left out. Active and inactive are the calls of the source. Unless noted, the call rests on the fitted dose curve; in most records, active means well fitted curve in the direction sought with a large enough effect in the repeat runs; inconclusive means weak or mixed curves; inactive means no such curve, though single readings can be large; an effect the other way counts as inactive or inconclusive.

Assay: qHTS assay for small molecule activators of the heat shock response signaling pathway - cell viability counter screen (AID 743209); further: nearly all actives have a fitted effect of over 50% in size
Settings: HSE-bla HeLa viability, CellTiter-Glo luminescence, 5 h; series mostly up to 62.6 µM; activity change, negative = cytotoxicity: at the top concentration
How it was run: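 HSE-bla HeLa; 1500 cells/well; overnight 37 C, 5% CO2; compound 5 h 37 C; LiveBLAzer B/G substrate 2.5 h RT; CellTiter-Glo 30 min RT; luminescence.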
On the % scale 0 is the no-effect control and ±100 the full control effect.

Structure (SMILES)	activity change, negative = cytotoxicity
CC(C)C1CCC(O)CC1 (stereo not given)	-1.67% (inactive)
CO[C@@]1(NC(=O)CSC[C@@H](N)C(=O)O)C(=O)N2C(C(=O)O)=C(CSc3nnnn3C)CS[C@@H]21	-19.1% (inactive)
CCCCN1C=CN(C)C1	-9.55% [at 29.1 µM] (inactive)
CC(C#N)(CCC(=O)O)N=NC(C)(C#N)CCC(=O)O (stereo not given)	-1.62% (inactive)
NS(=O)(=O)Cc1noc2ccccc12	21.1% (inactive)
O=S(=O)(O)c1cc(O)c(O)c(S(=O)(=O)O)c1	-2.63% (inactive)
[O-][n+]1cccc(CO)c1	9.6% (inactive)
NC(CCC(=O)O)C(=O)O (stereo not given)	-6.01% (inactive)
c1ccc(Cc2ccccc2)cc1	-5.68% (inactive)
NCCCC[C@H](N[C@@H](CCc1ccccc1)C(=O)O)C(=O)N1CCC[C@H]1C(=O)O	5.32% (inactive)
CC(=O)c1ccccc1[N+](=O)[O-]	3.65% (inactive)
Nc1ccncc1N	16.8% (inactive)
CCOC(=O)c1cnc2c(cnn2CC)c1NN=C(C)C	-1.15% (inactive)
CN1CC(=O)N/C1=N/C(=O)Nc1cccc(Cl)c1	2.09% (inactive)
CC(=O)O[C@@]12CO[C@@H]1C[C@H](O)[C@@]1(C)C(=O)[C@H](O)C3=C(C)[C@@H](OC(=O)[C@H](O)[C@@H](NC(=O)OC(C)(C)C)c4ccccc4)C[C@@](O)([C@@H](OC(=O)c4ccccc4)[C@H]21)C3(C)C	3.19% (inactive)
COc1cc(C(=O)NCc2ccc(OCCN(C)C)cc2)cc(OC)c1OC	7.97% (inactive)

Structure (SMILES)	activity change, negative = cytotoxicity
O=[N+]([O-])c1ccc(/C=N\O)o1	2.69% (inactive)
CCN[C@@H]1C[C@H](N)[C@@H](OC2OC(CN)=CCC2N)[C@H](O)[C@H]1O[C@H]1OC[C@](C)(O)[C@H](NC)[C@H]1O (stereo not given in full)	9.84% [at 0.55 µM] (inactive)
CC(C)(C)C(=O)Oc1ccc(S(=O)(=O)Nc2ccccc2C(=O)NCC(=O)O)cc1	-26.1% (inactive)
CN(C)CCCN(C)CCCN(C)C	4.51% (inactive)
CC(=O)NC(=O)c1ccccc1O	6.43% (inactive)
CCC(C(=O)NC(=O)NC(C)=O)c1ccccc1 (stereo not given)	13.6% (inactive)
O=C(O)CCSCCC(=O)O	8.96% (inactive)
CC(=O)Nc1ccc(OCC(O)CNC(C)C)cc1 (stereo not given)	8.16% (inactive)
O=C(CO)[C@@H](O)[C@H](O)[C@@H](O)CO	4.94% (inactive)
COC(=O)Nc1ccc(Cl)c(Cl)c1	-5.5% (inactive)
CNCCO	-1.54% (inactive)
CCCc1ncc(C[n+]2ccccc2C)c(N)n1	-3.29% (inactive)
CCCCCCCCCCCCCCCCCCO	-5.05% (inactive)
COc1cc(C(=O)OC(COCCC(C)C)CN2CCOCC2)cc(OC)c1OC (stereo not given)	-11.9% (inactive)
CCC1C(=O)OCC1Cc1cncn1C (stereo not given)	-0.678% (inactive)

Assay: qHTS assay for small molecule activators of the heat shock response signaling pathway (AID 743210; active means well fitted activation curve with a large enough effect in the signal ratio in the repeat runs, with a control signal flat, not every such curve was filed as active; the % refers to the signal ratio;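 further: HeLa cells with beta-lactamase reporter driven by heat shock elements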)
Settings: HeLa HSE-bla reporter, beta-lactamase ratio, 5 h; series mostly up to 62.6 µM; activation: at the top concentration
How it was run: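 Following overnight attachment, HSE-bla HeLa cells received test compounds for 5 h at 37 C; beta-lactamase activity was then detected via FRET substrate fluorescence.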

Structure (SMILES)	activation
CC(C)C1CCC(O)CC1 (stereo not given)	-0.922% (inactive)
CCCCN1C=CN(C)C1	2.71% [at 29.1 µM] (inactive)
NS(=O)(=O)Cc1noc2ccccc12	-0.4% (inactive)
O=S(=O)(O)c1cc(O)c(O)c(S(=O)(=O)O)c1	-0.635% (inactive)
[O-][n+]1cccc(CO)c1	-0.28% (inactive)
c1ccc(Cc2ccccc2)cc1	-0.692% (inactive)
CC(=O)c1ccccc1[N+](=O)[O-]	-0.614% (inactive)
Nc1ccncc1N	0.175% (inactive)
CCOC(=O)c1cnc2c(cnn2CC)c1NN=C(C)C	-0.0212% (inactive)
CN1CC(=O)N/C1=N/C(=O)Nc1cccc(Cl)c1	-1% (inactive)
CC(=O)O[C@@]12CO[C@@H]1C[C@H](O)[C@@]1(C)C(=O)[C@H](O)C3=C(C)[C@@H](OC(=O)[C@H](O)[C@@H](NC(=O)OC(C)(C)C)c4ccccc4)C[C@@](O)([C@@H](OC(=O)c4ccccc4)[C@H]21)C3(C)C	0.75% (inactive)
COc1cc(C(=O)NCc2ccc(OCCN(C)C)cc2)cc(OC)c1OC	-0.0291% (inactive)
CCN[C@@H]1C[C@H](N)[C@@H](OC2OC(CN)=CCC2N)[C@H](O)[C@H]1O[C@H]1OC[C@](C)(O)[C@H](NC)[C@H]1O (stereo not given in full)	-1.49% [at 0.55 µM] (inactive)
CN(C)CCCN(C)CCCN(C)C	-1.28% (inactive)
CC(=O)NC(=O)c1ccccc1O	-1.18% (inactive)
O=C(O)CCSCCC(=O)O	-0.0551% (inactive)
CC(=O)Nc1ccc(OCC(O)CNC(C)C)cc1 (stereo not given)	1.23% (inactive)
CN(C)[C@@H]1C(=O)C(C(=O)NCN2CCCC2)=C(O)[C@@]2(O)C(=O)C3=C(O)c4c(O)cccc4[C@@](C)(O)C3C[C@@H]12 (stereo not given in full)	0.324% (inactive)
O=C(CO)[C@@H](O)[C@H](O)[C@@H](O)CO	-0.225% (inactive)
COC(=O)Nc1ccc(Cl)c(Cl)c1	-0.111% (inactive)
CNCCO	-0.0669% (inactive)
CCCc1ncc(C[n+]2ccccc2C)c(N)n1	0.625% (inactive)
COc1cc(C(=O)OC(COCCC(C)C)CN2CCOCC2)cc(OC)c1OC (stereo not given)	-0.125% (inactive)
CCC1C(=O)OCC1Cc1cncn1C (stereo not given)	-0.907% (inactive)
CCCOC(=O)CC	0.234% (inactive)
CCC(=O)OCc1ccccc1	-0.411% (inactive)
CCOc1ccccc1OCC	-1.11% (inactive)

Assay: qHTS assay to identify small molecule agonists of the peroxisome proliferator-activated receptor delta (PPARd) signaling pathway - cell viability counter screen (AID 743211); further: nearly all actives have a fitted effect of over 55% in size
Settings: PPARd-bla HEK293H viability, CellTiter-Glo luminescence, 17 h; series mostly up to 62.6 µM; activity change, negative = cytotoxicity: at the top concentration
How it was run: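 PPARd-bla HEK293H cells (3000/well) were pre-incubated 5 h at 37 C, then exposed to compound for 17 h at 37 C. After 2 h with LiveBLAzer substrate, CellTiter-Glo was added to the same wells; luminescence read after 30 min at room temperature.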

Structure (SMILES)	activity change, negative = cytotoxicity
N[C@@H](CCC(=O)O)C(=O)O	6.42% (inactive)
CC(C)C1CCC(O)CC1 (stereo not given)	-7.08% (inactive)
CO[C@@]1(NC(=O)CSC[C@@H](N)C(=O)O)C(=O)N2C(C(=O)O)=C(CSc3nnnn3C)CS[C@@H]21	-2.82% (inactive)
CCCCN1C=CN(C)C1	-7.65% [at 29.1 µM] (inactive)
CC(C#N)(CCC(=O)O)N=NC(C)(C#N)CCC(=O)O (stereo not given)	3.5% (inactive)
NS(=O)(=O)Cc1noc2ccccc12	11.6% (inactive)
O=S(=O)(O)c1cc(O)c(O)c(S(=O)(=O)O)c1	0.256% (inactive)
[O-][n+]1cccc(CO)c1	15.7% (inactive)
O=C(O)CC(C(=O)O)S(=O)(=O)O (stereo not given)	-18.8% (inactive)
NC(CCC(=O)O)C(=O)O (stereo not given)	1.3% (inactive)
c1ccc(Cc2ccccc2)cc1	12.8% (inactive)
NCCCC[C@H](N[C@@H](CCc1ccccc1)C(=O)O)C(=O)N1CCC[C@H]1C(=O)O	-1.04% (inactive)
CC(=O)c1ccccc1[N+](=O)[O-]	0.255% (inactive)
Nc1ccncc1N	-5.93% (inactive)
CCOC(=O)c1cnc2c(cnn2CC)c1NN=C(C)C	5.64% (inactive)
CN1CC(=O)N/C1=N/C(=O)Nc1cccc(Cl)c1	1.5% (inactive)
CC(=O)O[C@@]12CO[C@@H]1C[C@H](O)[C@@]1(C)C(=O)[C@H](O)C3=C(C)[C@@H](OC(=O)[C@H](O)[C@@H](NC(=O)OC(C)(C)C)c4ccccc4)C[C@@](O)([C@@H](OC(=O)c4ccccc4)[C@H]21)C3(C)C	1.26% (inactive)
COc1cc(C(=O)NCc2ccc(OCCN(C)C)cc2)cc(OC)c1OC	-10.3% (inactive)
O=[N+]([O-])c1ccc(/C=N\O)o1	-5.32% (inactive)

Structure (SMILES)	activity change, negative = cytotoxicity
CCN[C@@H]1C[C@H](N)[C@@H](OC2OC(CN)=CCC2N)[C@H](O)[C@H]1O[C@H]1OC[C@](C)(O)[C@H](NC)[C@H]1O (stereo not given in full)	7.95% [at 0.55 µM] (inactive)
CC(C)(C)C(=O)Oc1ccc(S(=O)(=O)Nc2ccccc2C(=O)NCC(=O)O)cc1	-3.02% (inactive)
CN(C)CCCN(C)CCCN(C)C	1.89% (inactive)
CCC(C(=O)NC(=O)NC(C)=O)c1ccccc1 (stereo not given)	8.2% (inactive)
O=C(O)CCSCCC(=O)O	-4.49% (inactive)
CCC(C)(CCCC(C)C)OC(C)=O (stereo not given)	2.66% (inactive)
CC(=O)Nc1ccc(OCC(O)CNC(C)C)cc1 (stereo not given)	4.88% (inactive)
CN(C)[C@@H]1C(=O)C(C(=O)NCN2CCCC2)=C(O)[C@@]2(O)C(=O)C3=C(O)c4c(O)cccc4[C@@](C)(O)C3C[C@@H]12 (stereo not given in full)	1.82% (inactive)
O=C(CO)[C@@H](O)[C@H](O)[C@@H](O)CO	10.8% (inactive)
COC(=O)Nc1ccc(Cl)c(Cl)c1	2.46% (inactive)
CNCCO	-1.42% (inactive)
CCCc1ncc(C[n+]2ccccc2C)c(N)n1	0.0891% (inactive)
CCCCCCCCCCCCCCCCCCO	9.27% (inactive)
COc1cc(C(=O)OC(COCCC(C)C)CN2CCOCC2)cc(OC)c1OC (stereo not given)	5.71% (inactive)
CCC1C(=O)OCC1Cc1cncn1C (stereo not given)	1.51% (inactive)
CCCOC(=O)CC	9.42% (inactive)
CCC(=O)OCc1ccccc1	14.2% (inactive)
CCOc1ccccc1OCC	-0.874% (inactive)
